The whole screen tested about 360,000 compounds, of which about 8,200 (2.3%) were called active. Only a selection was taken, and actives are over-represented in it overall. A number with no mark means an inactive call. No stated cut-off is given here; in the data, active means inhibition above about 27%; inactive means the rest.

Fructose-bisphosphate aldolase (Mycobacterium tuberculosis (strain ATCC 25618 / H37Rv)), sequence (P9WQA3 whole entry, looked up): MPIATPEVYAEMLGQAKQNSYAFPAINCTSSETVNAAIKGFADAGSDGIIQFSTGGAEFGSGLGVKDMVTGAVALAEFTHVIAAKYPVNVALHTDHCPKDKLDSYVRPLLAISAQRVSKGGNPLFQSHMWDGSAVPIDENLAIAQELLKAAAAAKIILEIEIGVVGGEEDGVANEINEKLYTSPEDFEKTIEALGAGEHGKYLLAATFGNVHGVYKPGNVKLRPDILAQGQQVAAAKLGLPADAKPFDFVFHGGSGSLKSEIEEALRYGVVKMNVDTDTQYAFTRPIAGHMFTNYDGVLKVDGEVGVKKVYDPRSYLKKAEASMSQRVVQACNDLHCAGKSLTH

The assay concerns the target Fructose-bisphosphate aldolase (Mycobacterium tuberculosis (strain ATCC 25618 / H37Rv)) (UniProt P9WQA3). Briefly: Mtb FBA enzyme inhibitors, primary screen, biochemical, fluorescence, strain H37Rv (AID 588726).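 Further: 0% = vehicle and 100% = reference inhibitor.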 As to conditions: purified M. tuberculosis FBA, fluorescence read-out, at 1 µM, active compounds read high.
Turning to `Cc1cc(C)c2nc3nc(C)cc(C)c3c(N)c2c1`, the inhibition is 42.9% (active).

`COc1ccc(OC)c(NC(=O)C2CCCN2S(=O)(=O)c2ccc3c(c2)CC(C)N3C(C)=O)c1` (stereo not drawn): the inhibition was -1.84%.

As to `CCOc1ccc(-c2noc(CCC(=O)NC3CCCC3)n2)cc1OC`, the inhibition was 1.23%.

Turning to `Cc1ccc(NC(=O)Cc2nc(COC(=O)C(C)NS(=O)(=O)c3ccc(C)cc3)cs2)cc1` (stereo not drawn), the inhibition is 3.71%.

For the compound `N#CC(C#N)=CN=c1ccn(Cc2ccc(Cl)cc2Cl)cc1`, the inhibition was -0.58%.

In the case of `CCNC(=S)N(CCN(CC)CC)Cc1cc2cc3c(cc2[nH]c1=O)OCO3`, the inhibition was 32.3% (active).

As to `CCc1ccc(OCC(=O)OC(C)C(=O)NC2CC2)cc1` (stereo not drawn), the inhibition was -0.68%.

Take `CCN(C(=O)CSc1ncnc2c1cnn2-c1ccccc1)C1CCS(=O)(=O)C1` (stereo not drawn): the inhibition is 32.7% (active).

With `CN(CCC1CCOCC1)C(=O)CC1C(=O)NCCN1Cc1cccc(F)c1` (stereo not drawn), the inhibition was 5.7%.

As to `CCCNC(=O)c1c(N)n(-c2ccc(S(N)(=O)=O)cc2)c2nc3ccccc3nc12`, the inhibition was 102% (active).

In the case of `CCCC(O)(c1ccccc1)C(c1ccccc1)c1ccccn1` (stereo not drawn), the inhibition was -3.41%.

In the case of `CC/C(=N\NC(=O)c1c(C)nc2ccccn12)c1ccc(Cl)cc1`, the inhibition was 1.77%.

With `COc1ccc(-c2csc3nc(-c4ccccc4F)oc(=O)c23)cc1OC`, the inhibition was 2.27%.

Consider `CCCC1OC23CCCCC2C(C#N)(C#N)C1(C#N)C(=N)O3` (stereo not drawn), for which the inhibition was 48.2% (active).

With `COc1ccccc1CNC(=O)Cn1c(=O)oc2cc(Cl)ccc21`, the inhibition was -1.01%.

For `O=C(Nc1ncc2c(n1)CC(c1ccco1)CC2=O)c1ccc(Cl)cc1` (stereo not drawn), the inhibition was -1.48%.

Turning to `CC1CCN(S(=O)(=O)c2ccc3c(c2)n(C)c(=O)n3C)CC1`, the inhibition was -1.94%.

`CN(C(=O)COc1nnc(-c2cccs2)c(-c2cccs2)n1)c1ccccc1`: the inhibition was 3.91%.

For `Cc1cnc(C(=O)OCC(=O)N2CCc3ccccc32)cn1`, the inhibition was 69% (active).

As to `CC(=O)Nc1ccc(-c2cn3cccnc3n2)cc1`, the inhibition is 566% [above what the read-out allows, likely interference] (active).

`COC(=O)c1ccc(C)c(NC(=O)Cn2c(C)csc2=O)c1`: the inhibition is -1.21%.

Consider `Cc1cc(C(=O)OCC(=O)N2C(C)CCCC2C)c2ccccc2n1` (stereo not drawn), for which the inhibition is 6.33%.

For `Cc1csc(NC(=O)C2CCN(S(=O)(=O)c3ccccc3)CC2)n1`, the inhibition is -1.66%.

As to `CSc1ccc(CN2CCC2(C)C(=O)NCc2ccccc2Br)cc1` (stereo not drawn), the inhibition was -0.17%.

For the compound `O=C(CCN1C(=O)[C@@H]2Cc3ccccc3CN2C1=O)NCCc1ccccc1`, the inhibition is -6.76%.

With `Oc1c(Cl)cc(Cl)c(Cl)c1Cc1c(O)c(Cl)cc(Cl)c1Cl`, the inhibition was 0.15%.

Take `C=CCn1cc(C(=O)NCc2ccc(Cl)cc2)c(=O)c2cc(S(=O)(=O)N(CC)CC)ccc21`: the inhibition was 3.32%.

For the compound `CC(CN1CCOCC1)OC(=O)c1ccc(C(C)(C)C)cc1` (stereo not drawn), the inhibition is -5.4%.

For `O=C(NC1CCCC1)C1CC(=O)N(c2ccc(F)cc2)C1` (stereo not drawn), the inhibition was -3.06%.

Take `C[C@]1(C(=O)NCCc2c[nH]c3ccccc23)C=C[C@@H](Cc2ccccc2)N1C(=O)c1ccccc1`: the inhibition is -0.23%.

For the compound `CCCc1cc(=S)n2c([nH]c3ccccc32)c1C#N`, the inhibition is 14.3%.

As to `CC1(Cc2cccc(C#N)c2)C(=O)Nc2ccc(-c3cccc(C(F)(F)F)c3)cc21` (stereo not drawn), the inhibition was -1.35%.

Take `CCN(CC)CCCNC(=O)c1cc2c(=O)[nH]c3ccc(C)cc3c2s1`: the inhibition is 99.9% (active).

As to `CC1(C)Oc2ccc3ccc(=O)oc3c2/C(=C/NCCO)C1=O`, the inhibition was 2.48%.

Turning to `CN(C(=O)CSc1nnnn1-c1ccccc1)C1CCCCC1`, the inhibition is 5.06%.

Take `CCOCCCNC(=O)c1cc2c(=O)n3ccccc3nc2s1`: the inhibition is 184% (active).

Consider `CN(Cc1ccccc1)CC(O)COc1ccc(CNCc2cc3ccccc3s2)cc1` (stereo not drawn), for which the inhibition was 0.16%.

Take `O=C(OC1CCOC1=O)c1ccc(-c2nc3ccccc3s2)s1` (stereo not drawn): the inhibition is 36.7% (active).

As for `O=C(Cc1ccccc1)N1N=C(c2ccncc2)CC1(O)C(F)(F)F` (stereo not drawn), the inhibition was -4.28%.

As for `Cc1cc(C)c2nc(-c3ccco3)cc(C(=O)O)c2c1`, the inhibition was 105% (active).

`CC(=O)N1CCN(S(=O)(=O)c2c(F)cc(F)c(Cl)c2F)CC1`: the inhibition is -0.88%.

For the compound `CCN(CC)C(=O)C1=C(C)N(Cc2ccc(F)cc2)C(=O)C(CC(=O)NC2CCCC2)C1` (stereo not drawn), the inhibition is -1.29%.

Consider `OC[C@@H]1CN(Cc2ccc3c(c2)OCO3)C[C@H](n2cnc3c(NCc4ccco4)ncnc32)O1`, for which the inhibition is 0.71%.

Regarding `O=C(NCCN1CCOCC1)c1cc(-c2cccs2)nc2ccccc12`, the inhibition is 67.9% (active).

For the compound `CCCNC(=O)NC(=O)COC(=O)CC(NC(N)=O)c1ccc(Cl)cc1` (stereo not drawn), the inhibition is -6.17%.

With `O=C(COc1ccc2ccccc2c1)N1CCN(C(=O)c2cccs2)CC1`, the inhibition is -0.2%.

For `Cc1ccccc1C(=O)N1CCC(C(=O)Nc2ccc(S(=O)(=O)N(C)C(C)C)cc2)CC1`, the inhibition is 1.27%.

`COc1ccc(C2CC(=O)NC(=O)C2)cc1`: the inhibition is 0.31%.

On to `CCN(CC(=O)Nc1cc(Cl)ccc1C)C(=O)CSCc1ccccc1`, for which the inhibition was 1.52%.

As to `COc1cc(C(=O)NC2CCN(C)CC2)ccc1Nc1ncc2c(n1)N(C1CCC(O)CC1)CCC(=O)N2C` (stereo not drawn), the inhibition is 1.68%.

Regarding `COc1ccc(C2CC(c3cccs3)=NN2C(=O)COC(=O)c2cc3ccccc3cc2O)cc1OC` (stereo not drawn), the inhibition is -0.95%.

As to `COc1ccc(NC(=O)CSc2ncnc3[nH]ncc23)cc1`, the inhibition was 1.84%.

For `C[C@H]1CN([C@@H](C)CO)C(=O)CCCn2cc(nn2)CO[C@@H]1CN(C)C(=O)Nc1ccccc1`, the inhibition was 0.08%.

For the compound `O=C1N=C(N2CCOCC2)CS1`, the inhibition is -1.54%.

With `COc1ccc(S(=O)(=O)NC(=O)C2(C)CCN2C(=O)c2ccccc2CCc2ccccc2)cc1` (stereo not drawn), the inhibition is 0.28%.

For the compound `Cc1cccc(C)c1NC(=O)C1CCCN1C(=O)OC(C)(C)C` (stereo not drawn), the inhibition was -0.82%.

As to `Cn1cccc1C(C#N)c1ccccc1C#N` (stereo not drawn), the inhibition was -1.4%.

Regarding `COc1ccc(C2CC(c3cccs3)Nc3nnnn32)cc1` (stereo not drawn), the inhibition was 2.13%.

On to `CCC(C)NCC(=O)Nc1ccc([N+](=O)[O-])cc1C(=O)Nc1ccccc1F` (stereo not drawn), for which the inhibition was -4.2%.

Consider `COc1ccc(N2CC(C(=O)NCCS(=O)(=O)N3CCN(c4ccccc4)CC3)CC2=O)cc1` (stereo not drawn), for which the inhibition is -1.82%.

Turning to `Cc1noc(C)c1C(=O)NCCc1ccc(S(N)(=O)=O)cc1`, the inhibition is 0.56%.

On to `COc1ccc(N)c(C)c1`, for which the inhibition was 1.98%.

Take `CCOC(=O)CSc1nc(C)cc2c1C(=O)OC2`: the inhibition was -3.48%.

`O=C(CCN1CCCCC1)Nc1ccc(F)c(F)c1`: the inhibition was -0.67%.

With `Cc1ccc(-c2nc3ccccc3[nH]c2=O)cc1`, the inhibition was 76.5% (active).

Turning to `O=C(c1cccc(N2CCCC2=O)c1)N1CCOCC1`, the inhibition was -17.6%.

Take `CCc1ccc(NC(=O)CCNS(=O)(=O)c2cccs2)cc1`: the inhibition was -1.53%.

As for `O=C(O)Cc1sc(-c2ccc(C(=O)O)cc2)nc1-c1ccccc1`, the inhibition was 37% (active).

As to `CC(C)(C)CC(=O)Nc1nc(C(N)Cc2ccc(C(F)(F)F)cc2)cs1` (stereo not drawn), the inhibition was -1.2%.

For `Cc1nc2ccccc2n1CC(O)c1ccccc1` (stereo not drawn), the inhibition is -0.66%.

Take `O=C(CSc1nnc(-c2ccncc2)o1)NCc1ccc(Cl)cc1`: the inhibition is -1.06%.

Turning to `O=C(CSc1ncccn1)N1CCCC1`, the inhibition is 1.75%.

`Cc1ccc(-c2nnc(-n3nnc4ccccc43)c3ccccc23)cc1`: the inhibition is -0.52%.

For `S=C(NC1CCCCC1)NN1CCOCC1`, the inhibition is -5.42%.

For `CS(=O)(=O)N(Cc1ccccc1Cl)c1ccc(C(=O)NCc2cccnc2)cc1`, the inhibition is -3.74%.

Consider `Cc1ccc(C(=O)NC(=S)Nc2ccc3[nH]c(=O)[nH]c3c2)cc1C`, for which the inhibition is 2.47%.

In the case of `C#CCSc1nnc(-c2sc3ccccc3c2Cl)o1`, the inhibition is 4.19%.

As to `COCc1cc(=O)[nH]c2cc(NC(=O)C(F)(F)F)c(C)cc12`, the inhibition is 31.5% (active).

In the case of `Cn1cc(-c2ccccc2)cc(C#N)c1=O`, the inhibition was 50.3% (active).

Take `O=C(CN1CCN(S(=O)(=O)/C=C/c2ccccc2)CC1)NC(=O)NCc1ccco1`: the inhibition was -1.09%.

For `CCCN(CCC)CCCNC(=O)CNC(=O)c1nn(-c2ccc(OC)cc2)c(=O)c2ccccc12`, the inhibition is 1.04%.

Take `COC(=O)C1=C(N)Oc2cc(C)[nH]c(=O)c2C1c1ccc(Cl)cc1` (stereo not drawn): the inhibition was -1.06%.

With `COc1ccc(-c2nc(N)sc2C2(O)C(=O)Nc3c(Br)cc(F)cc32)cc1OC` (stereo not drawn), the inhibition is 5.75%.

As for `C=CCOc1ccc(/C=C/C(=O)OCC(=O)NCC2CCCO2)cc1` (stereo not drawn), the inhibition was 1.08%.

Take `COc1ccc(CCNC(=O)C2CC3Cn4c(nc5cc(C)c(C)cc54)C3N2C)cc1` (stereo not drawn): the inhibition was 1.06%.

For the compound `COc1cccc(-c2sc3ccc(OC)cc3c2-c2ccc(OCCN3CCCCC3)cc2)c1`, the inhibition is 0.81%.

For `COc1ccc(OC)c(NC(=O)Cn2c(=O)oc3ccccc32)c1`, the inhibition was -2.86%.

With `COC(=O)C(NS(=O)(=O)c1ccc(F)cc1)c1ccccc1` (stereo not drawn), the inhibition is 1.52%.

For `COc1ccc2c(c1)NP(=S)(c1ccccc1)N2` (stereo not drawn), the inhibition was 18.1%.

For the compound `O=Cc1c(N2CCN(c3cccc(Cl)c3)CC2)nc2ccccn2c1=O`, the inhibition is 6.06%.

Consider `C1=C(N2CCOCC2)/C(=C/c2nc3ccccc3[nH]2)CC1`, for which the inhibition was 14.8%.

Take `c1ccc2c(c1)CSc1sccc1C2=C1CCNCC1`: the inhibition was 4.51%.

In the case of `COCCNc1cc(-c2ccccc2)nc2cc(-c3cccc(F)c3)nn12`, the inhibition was 50.2% (active).

The term inhibition denotes the relative decrease from the control value, in per cent.

Values taken from PubChem BioAssay AID588726 (The Scripps Research Institute Molecular Screening Center, 2011).
